High-throughput results from PubChem BioAssay.
MCF10A rereplic: inducers of DNA re-replication in MCF 10A breast cells. 350,000 compounds, 2.9% hits. MCF 10A DNA re-replication, Hoechst nuclear intensity, 48 h. Potency, µM (top dose mostly 46.1 µM), usual class: activators. AID 624296; further: nearly all actives have a fitted effect of over 50% in size
KB-3-1 cytotox: kills parental KB-3-1 adenocarcinoma cells | Potency, µM (titrated, usually from 46.1 µM), actives largely listed as cytotoxic | AID 1347075 | KB-3-1 viability, CellTiter-Glo ATP luminescence, 72 h | 400,000 compounds, 1.4% hits; further: nearly all actives have a fitted effect of over 60% in size
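Screening of KB-3-1 cells (DMEM, 10% FBS, phenol-red free) ran from lowest to highest compound concentration; after 72 h at 37 °C viability was read luminescently and curves fitted.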
SW480 rerep: DNA re-replication induction in SW480 cells | 340,000 compounds, 1.8% hits | Potency, µM (series often up to 46.1 µM), hits mostly activators | SW480 DNA re-replication, Hoechst DNA content imaging, 48 h; further: nearly all actives have a fitted effect of over 55% in size
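Hoechst fluorescence of nuclei (405 nm excitation, 500-530 nm emission) measured by plate-scanning imager after 48 hr compound exposure at 37 C; re-replication scored as increased number of nuclei with elevated intensity.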
ELG1 repair inh: ELG1-dependent DNA repair inhibition | HEK293T ELG1-luciferase reporter, luminescence, 16 h; DNA damage induced by 5-fluorouridine | Potency, µM (series often up to 46.1 µM), most hits filed as inhibitors | 330,000 compounds, 2.3% hits; further: nearly all actives have a fitted effect of over 55% in size
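Overnight (16 hr) co-exposure of 2,000 cells/well to 5-fluorouridine and compound at 37 °C preceded detection. Luciferase was quantified via ONE-Glo luminescence; loss of signal denotes inhibition.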
KB-V1 cytotox: KB-V1 MDR subline cytotoxicity. 400,000 compounds, 3.4% hits. AID 1347076. Potency, µM (doses to about 46.1 µM), hits mostly cytotoxic. KB-V1 MDR cells viability, CellTiter-Glo, 72 h; further: nearly all actives have a fitted effect of over 60% in size
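Readout: CellTiter-Glo luminescence, 10 min after addition. Cells: KB-V1 MDR subline, 72 h at 37 degrees C with compound. Analysis: corrected, normalized data fitted to concentration-effect curves.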
Hits are given with their value; i = inactive; ? = inconclusive; nt = no result shown; ! = repeats disagree. Hits are enriched below; roughly 8.2% of the tested compounds scored in any of these assays. The call rests on the fitted dose curve; in most records, active means well fitted curve in the direction sought with a large enough effect; inconclusive means small, poorly fitted or top-dose-only effect, or another doubt; inactive means no such curve, though single readings can be large; an effect the other way counts as inactive or inconclusive.

SMILES	MCF10A rereplic	KB-3-1 cytotox	SW480 rerep	ELG1 repair inh	KB-V1 cytotox
CC(C)(C)N(NC(=O)c1ccccc1)C(=O)c1ccc(C(=O)N(NC(=O)c2ccccc2)C(C)(C)C)cc1	i	i	i	i	i
O=C(NCc1cccs1)c1cc(-c2cccs2)on1	i	i	i	?	i
COc1cc(Nc2nc(-c3ccccc3)c3cc(C)ccc3n2)cc(OC)c1OC	?	?	i	?	21µM
CC(C)c1ccc(NC(=O)C2CCN(C(=O)[C@@H]3Cc4ccccc4CN3)CC2)cc1	?	i	18µM	?	i
CC(=O)c1cccc(NC(=O)/C=C/c2ccc(S(=O)(=O)N3CCOCC3)cc2)c1	i	i	i	23µM	i
N#C/C(=C\c1ccncc1)c1nc2ccccc2[nH]1	?	i	i	i	i
CC1=NN(c2ccccc2)C(=O)/C1=C\C=C\c1ccccc1	?	i	?	18µM	i
CCOc1ccc(C(=O)Nc2ccc(-c3nc4ccccc4o3)cc2)cc1[N+](=O)[O-]	nt	i	nt	nt	?
NC(=S)NS(=O)(=O)c1ccc(N)cc1	i	nt	i	nt	nt
CC(C)(CNC(=O)Cc1ccc(Cl)cc1Cl)N1CCCCC1	i	i	i	i	?
C[C@H](CO)N1C[C@H](C)[C@@H](CN(C)C(=O)Nc2ccc3c(c2)OCO3)Oc2c(NC(=O)Cc3ccccc3)cccc2C1=O	i	i	i	i	i
CCCC(=O)Nc1cc(C)c2c(=O)oc3ccccc3c2n1	i	i	i	i	18µM
CCCCOC(=O)CCc1nc2ccccc2[nH]c1=O	i	i	i	29µM	i
Cc1ccc(C)c2c1cc(C)c1nnc(SCC(=O)Nc3nc4c(s3)CCCC4)n12	21µM	i	i	?	i
CCc1cc2c(=O)c(-c3cnn(-c4ccccc4)c3)c(C)oc2c(CN2CCCCC2)c1O	?	i	i	i	i
COc1cccc(N2CCN(C(=O)C3CCCN(c4ncnc5c4nc4n5CCCCC4)C3)CC2)c1 (stereo unspecified)	i	i	i	3.3µM	i
COc1ccc(CCNc2cc(C)[nH]c(=O)c2)cc1OC	i	?	i	i	i
c1ccc(N2CCN(Cc3ccnc4ccccc34)CC2)cc1	i	16µM	i	?	i
COc1ccc2nc(NC(=O)c3cc(C)oc3C)sc2c1	i	?	i	?	?
N#Cc1c(N)n(C2OC(CO)C(O)C2O)c2ncnc(N)c12 (stereo unspecified)	0.231µM	0.231µM	?	nt	0.206µM
CCCCCCCC(=O)N/N=C/c1cccnc1	i	i	i	i	i
CCn1c(CN2CCN(c3cccc(Cl)c3)CC2)nc2c1c(=O)[nH]c(=O)n2C	nt	i	nt	nt	i
CCC(c1nnnn1CCOC)N(Cc1ccc(C)cc1)Cc1cc2cc(OC)ccc2[nH]c1=O (stereo unspecified)	i	?	i	?	23µM
NC(=O)c1ccsc1NC(=O)COC(=O)c1ccc(Cl)c(N)c1	i	i	i	12µM	i
O=C(O)C1CC=CCC1C(=O)N1CCN(c2nc(-c3ccccc3Cl)c3cc(Br)ccc3n2)CC1 (stereo unspecified)	23µM	i	18µM	i	i
SMILES	MCF10A rereplic	KB-3-1 cytotox	SW480 rerep	ELG1 repair inh	KB-V1 cytotox
N#Cc1ccccc1OCCN1C(=O)c2ccccc2C1=O	12µM	i	i	?	i
CC(C)Cn1cnc2c(SCc3ccccc3)nc(N)nc21	i	i	i	nt	i
COc1cc(/C=C/C(=O)OC(C)C(=O)NC2CCCCC2C)cc(Cl)c1OC (stereo unspecified)	i	i	i	i	i
COc1ccc(O)c(/C=N/NC(=O)c2cc(=O)[nH]c3ccccc23)c1	?	i	i	i	i
OC(COC1CCCCC1)CN1CCN(c2ccccc2)CC1 (stereo unspecified)	i	i	i	i	?
COc1ccc(C2C(=O)N(CCc3ccccc3)CC(=O)N2C2CCCC2)cc1 (stereo unspecified)	i	i	i	i	3.7µM
Cc1c(Br)c([N+](=O)[O-])nn1CC(=O)N1CCc2ccccc2C1	i	i	i	i	16µM
COc1ccc(S(=O)(=O)N2c3cc(C)ccc3OCC2C(C)(C)C)cc1 (stereo unspecified)	2.6µM	5.8µM	5.8µM	?	5.2µM
CCc1cc(C(=O)c2ccc(C)cc2)c(NC(=O)CCl)s1	?	23µM	?	i	?
CCOc1ccc(CCNC(=O)C2CCN(C(=O)c3cc4sccc4n3CC)CC2)cc1OCC	nt	i	nt	nt	i
Cc1cccc(Cn2c(=O)n(Cc3ccc(C(=O)NC4CCN(Cc5ccccc5)CC4)cc3)c(=O)c3ccccc32)c1	nt	i	nt	nt	i
CCOC(=O)C(=O)N(C)c1c(CC)nc2c(OCc3ccc(OC(F)F)cc3)cccn12	nt	i	nt	nt	i
CC(=O)Nc1ccc(CC(=O)NCCC(c2ccccc2)c2ccccc2)cc1	?	i	21µM	i	i
Cc1ccc(CC(NC(=O)C2CCCCC2)C(=O)O)cc1 (stereo unspecified)	i	i	i	?	i
Cc1ccc2nccc(C(=O)N3CCCC(Nc4ccc(F)cc4)C3)c2c1 (stereo unspecified)	i	nt	i	i	nt
CCc1ccc(O)c(C(=O)c2cnc3cc(-c4ccc(C)cc4)nn3c2)c1	nt	i	nt	nt	i
O=C(NCC(c1ccco1)N1CCN(c2ccccc2F)CC1)c1ccc2c(c1)OCO2 (stereo unspecified)	i	?	i	13µM	?
CC(C)Sc1nc2sc3c(c2c2nnc(SCC(=O)NCc4ccco4)n12)CCCC3	?	i	i	?	18µM
Cc1ccc(S(=O)(=O)N(C)CC(=O)N(CC(C)C)C2CCS(=O)(=O)C2)cc1 (stereo unspecified)	i	i	4.11µM	i	i
COc1ccc(-c2cc(C(F)F)n3ncc(C(=O)N4CCN(C)CC4)c3n2)cc1	i	i	i	7.3µM	i
CCCc1cc(C(=O)OCC(=O)N2CCN(c3ccc(OC)cc3)CC2)sc1C	i	i	i	?	i
Cc1ccc(C2CN(C)C3(C(=O)Nc4ccccc43)C23COc2ccccc2C3=O)cc1 (stereo unspecified)	?	?	?	i	20.6µM
CCCCOC(=O)CSc1nc2c(cc1C#N)C(=O)CC(C)(C)C2	i	i	i	?	i
CCCCNC(=O)CCn1c(=O)c2ccccc2n(Cc2ccccc2C#N)c1=O	nt	i	nt	nt	i
Cc1cc2c(cc1C)NC(CC(=O)Nc1cccc(Cl)c1)C(=O)N2 (stereo unspecified)	nt	i	nt	nt	i
NNc1ncnc2scc(-c3ccc(Cl)cc3)c12	?	16µM	i	i	?
COc1cccc(NC(=O)CN(C)C(=O)c2ccccc2OCC(=O)Nc2cccc(C(F)(F)F)c2)c1	i	i	i	?	?
O=C1OCC(CO)(CO)N=C1NNc1cc(Cl)ccc1Cl	?	i	i	i	i
C[C@]12CC[C@H]3c4ccc(O)cc4CC[C@@H]3[C@H]1CC[C@@H]2OP(=O)(O)O	i	nt	i	nt	nt
CCCSCCCNC(=O)c1sc2nc(C)cc(C)c2c1-n1cccc1	nt	i	nt	nt	i
